Measurements published in PubChem BioAssay.
For part of these data: Potency and affinity values are given separately. Active and inactive are the calls of the source. Unless noted, how the calls were made is not given here.

Columns and labels:
[1] = antimalarial activity against Dd2 strain (AID 2302;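 active means growth inhibition above 50% at the single 2 µM test dose, taken to imply half-maximal potency below 2 µM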;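 further: 0% = DMSO untreated growth and 100% = chloroquine plus artemisinin killed control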); conditions: P. falciparum Dd2 in RBCs, LDH growth readout, 72 h; at 2 µM; hits give high values
[2] = human hepatoma cell viability loss – ATP luminescence, cytotoxicity control for P. falciparum antimalarial project, primary screen (AID 2303;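 active means inhibition above 50%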;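 further: 0% = DMSO wells and 100% = digitonin-killed cells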); conditions: HepG2 viability, 24-48 h, at 10 µM, hits give high values
[3] = molecular target: L-lactate dehydrogenase (Plasmodium falciparum (isolate CDC / Honduras)) (UniProt Q27743); assay: PfLDH activity inhibition – cell lysate, 3D7 strain, counter-screen for P. falciparum growth inhibition project (AID 2304);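 further: 0% = vehicle and 100% = reference inhibitor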; conditions: P. falciparum 3D7 crude extract, LDH APAD/NBT absorbance; at 2 µM; hits give high values
L-lactate dehydrogenase (Plasmodium falciparum (isolate CDC / Honduras)), sequence (Q27743 whole entry, looked up): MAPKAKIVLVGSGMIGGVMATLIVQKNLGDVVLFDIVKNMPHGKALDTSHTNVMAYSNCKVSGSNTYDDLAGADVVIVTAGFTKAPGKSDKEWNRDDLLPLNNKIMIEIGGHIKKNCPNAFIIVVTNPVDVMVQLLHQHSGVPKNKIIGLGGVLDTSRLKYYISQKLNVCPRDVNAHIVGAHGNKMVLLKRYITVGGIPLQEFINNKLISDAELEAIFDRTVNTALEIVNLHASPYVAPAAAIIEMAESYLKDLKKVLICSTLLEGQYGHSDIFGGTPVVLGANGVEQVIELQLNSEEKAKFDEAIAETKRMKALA

[4] = inhibition of 3D7 malaria parasite growth – strain 3D7 (AID 2306);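 further: 0% = DMSO wells and 100% = chloroquine plus artemisinin control wells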; conditions: P. falciparum 3D7 erythrocytic growth, LDH absorbance, 72 h; at 2 µM; hits give high values
[5] = molecular target: Calcium-dependent protein kinase 1 (Plasmodium falciparum (isolate 3D7)) (UniProt P62344); assay: PfCDPK1 kinase inhibitors, biochemical, TCAMS library (AID 1159585; cut-off not given, nearly all actives have IC50 up to about 0.98 µM;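 further: inhibitors leave more ATP so luminescence rises with inhibition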); conditions: recombinant PfCDPK1, Kinase-Glo ATP depletion luminescence
Calcium-dependent protein kinase 1 (Plasmodium falciparum (isolate 3D7)), sequence (P62344 whole entry, looked up): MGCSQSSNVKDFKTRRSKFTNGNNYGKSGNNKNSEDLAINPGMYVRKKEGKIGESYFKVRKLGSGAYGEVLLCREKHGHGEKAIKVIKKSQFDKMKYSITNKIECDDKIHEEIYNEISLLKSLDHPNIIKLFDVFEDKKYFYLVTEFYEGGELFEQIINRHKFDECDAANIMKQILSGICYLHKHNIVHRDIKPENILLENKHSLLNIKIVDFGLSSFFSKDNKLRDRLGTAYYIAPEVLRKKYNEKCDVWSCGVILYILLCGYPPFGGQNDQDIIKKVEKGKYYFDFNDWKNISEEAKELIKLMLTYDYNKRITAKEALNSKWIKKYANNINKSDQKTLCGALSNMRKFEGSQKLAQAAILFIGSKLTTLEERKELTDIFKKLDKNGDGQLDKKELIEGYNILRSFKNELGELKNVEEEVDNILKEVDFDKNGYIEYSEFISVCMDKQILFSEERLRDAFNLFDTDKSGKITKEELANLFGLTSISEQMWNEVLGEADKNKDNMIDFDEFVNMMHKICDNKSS

[6] = molecular target: Plasmodium falciparum protein kinase 6 (PK6, PF3D7_1337100) (UniProt Q8IDW1); assay: PfPK6 kinase inhibitors, biochemical, TCAMS library (AID 1159586); conditions: recombinant PfPK6, Kinase-Glo ATP depletion luminescence
Plasmodium falciparum protein kinase 6 (PK6, PF3D7_1337100), sequence (Q8IDW1 1-305): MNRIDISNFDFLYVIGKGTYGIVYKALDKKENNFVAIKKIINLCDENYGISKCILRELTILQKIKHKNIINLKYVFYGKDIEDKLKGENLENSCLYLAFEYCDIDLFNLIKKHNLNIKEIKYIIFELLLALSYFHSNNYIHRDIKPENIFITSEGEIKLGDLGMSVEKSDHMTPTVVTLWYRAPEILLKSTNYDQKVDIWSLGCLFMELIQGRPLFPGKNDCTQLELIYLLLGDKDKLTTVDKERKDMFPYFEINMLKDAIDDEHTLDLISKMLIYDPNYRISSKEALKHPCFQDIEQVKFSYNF

[7] = molecular target: Protein kinase 7 (PK7), Plasmodium falciparum 3D7 (PF3D7_0213400) (UniProt Q7YTF7); assay: inhibition of Plasmodium PK7 catalytic activity – biochemical, TCAMS antimalarial set, Kinase-Glo luminescence (AID 1159587); conditions: recombinant PfPK7, Kinase-Glo ATP depletion luminescence
Protein kinase 7 (PK7), Plasmodium falciparum 3D7 (PF3D7_0213400), sequence (Q7YTF7 1-343): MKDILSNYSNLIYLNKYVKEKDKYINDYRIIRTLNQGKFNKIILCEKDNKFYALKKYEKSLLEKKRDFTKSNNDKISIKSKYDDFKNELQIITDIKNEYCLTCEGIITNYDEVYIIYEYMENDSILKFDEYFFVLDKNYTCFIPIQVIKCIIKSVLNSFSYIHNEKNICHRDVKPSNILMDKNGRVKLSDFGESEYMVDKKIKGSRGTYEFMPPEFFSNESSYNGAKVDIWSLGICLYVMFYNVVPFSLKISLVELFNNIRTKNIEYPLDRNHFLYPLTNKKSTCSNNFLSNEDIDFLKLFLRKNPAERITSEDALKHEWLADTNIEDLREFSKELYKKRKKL

[8] = molecular target: Calcium-dependent protein kinase 4 (Plasmodium falciparum (isolate 3D7)) (UniProt Q8IBS5); assay: PfCDPK4 kinase inhibitors, biochemical, TCAMS library (AID 1159588; cut-off not given, nearly all actives have IC50 up to about 0.91 µM); conditions: recombinant PfCDPK4, Kinase-Glo ATP depletion luminescence
Calcium-dependent protein kinase 4 (Plasmodium falciparum (isolate 3D7)), sequence (Q8IBS5 whole entry, looked up): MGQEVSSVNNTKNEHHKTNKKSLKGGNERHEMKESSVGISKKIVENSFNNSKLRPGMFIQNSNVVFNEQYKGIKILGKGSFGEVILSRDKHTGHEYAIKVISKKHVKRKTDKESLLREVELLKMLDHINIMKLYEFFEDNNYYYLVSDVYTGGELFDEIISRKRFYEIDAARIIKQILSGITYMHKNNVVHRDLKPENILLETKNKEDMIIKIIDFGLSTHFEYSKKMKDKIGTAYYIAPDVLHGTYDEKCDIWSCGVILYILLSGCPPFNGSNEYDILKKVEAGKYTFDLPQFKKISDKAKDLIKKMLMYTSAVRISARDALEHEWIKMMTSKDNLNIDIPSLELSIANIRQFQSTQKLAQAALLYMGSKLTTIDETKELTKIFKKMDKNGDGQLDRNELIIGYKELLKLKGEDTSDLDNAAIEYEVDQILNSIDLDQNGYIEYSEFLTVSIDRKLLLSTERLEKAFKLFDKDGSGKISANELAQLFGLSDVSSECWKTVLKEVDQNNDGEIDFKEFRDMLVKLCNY

Cc1ccc(S(C)(=O)=O)cc1/C=C/C(=O)O
inactive: growth inhibition [1] 1% | inhibition [2] -7% | inhibition [3] 4% | outcome [5] | outcome [6] | outcome [7] | outcome [8]
active: growth inhibition [4] 96%

CC[C@H](C)CNC(=O)c1cncc(-c2cccc(CN3CCC(N4CCCC4)CC3)c2)c1
active: growth inhibition [4] 97%
inactive: growth inhibition [1] 5% | inhibition [2] -1% | inhibition [3] 6% | outcome [5] | outcome [6] | outcome [7] | outcome [8]

Cc1ccccc1C1CCN(C2CCC(NC(=O)/C=C/c3ccc(F)cc3)CC2)CC1 (configuration not stated)
active: inhibition [2] 61% | growth inhibition [4] 87%
inactive: growth inhibition [1] 30% | inhibition [3] -2% | outcome [5] | outcome [6] | outcome [7] | outcome [8]

CC1(CCCCN2CCC(Oc3ccc(F)cc3F)CC2)C(=O)Nc2ccccc21 (configuration not stated)
active: growth inhibition [4] 99%
inactive: growth inhibition [1] 6% | inhibition [2] 6% | inhibition [3] -6% | outcome [5] | outcome [6] | outcome [7] | outcome [8]

CCn1cc(CN2CCCC(C(=O)Nc3ccc(-c4nc5ccccc5[nH]4)cc3)C2)c(C)n1 (configuration not stated)
active: growth inhibition [4] 100%
inactive: growth inhibition [1] 28% | inhibition [2] 22% | inhibition [3] 2% | outcome [5] | outcome [6] | outcome [7] | outcome [8]

Cc1cc(OCCCN=C(N)c2ccc3ccccc3c2)c(C(C)C)cc1Cl
inactive: growth inhibition [1] 10% | inhibition [3] 2% | outcome [5] | outcome [6] | outcome [7] | outcome [8]
active: inhibition [2] 89% | growth inhibition [4] 95%

CCOc1cc(C(=O)Nc2ccccc2N2CCN(S(C)(=O)=O)CC2)cc(OCC)c1OCC
inactive: inhibition [2] -1% | inhibition [3] -2% | outcome [5] | outcome [6] | outcome [7] | outcome [8]
active: growth inhibition [1] 80% | growth inhibition [4] 91%

COc1cc2nccc(Nc3ccc(OCc4ccc(NC(C)=O)cc4)cc3)c2cc1OC
inactive: inhibition [2] 24% | inhibition [3] 3% | outcome [5] | outcome [6] | outcome [7] | outcome [8]
active: growth inhibition [1] 95% | growth inhibition [4] 101%

O=C(NC(=O)c1ccccc1O)c1ccccc1O
inactive: inhibition [2] -5% | inhibition [3] -2% | outcome [5] | outcome [6] | outcome [7] | outcome [8]
active: growth inhibition [1] 79% | growth inhibition [4] 97%

CCc1cccc(OCC2CCCN(c3ccc(C(=O)NC4CC4)cn3)C2)c1 (configuration not stated)
inactive: inhibition [2] -1% | inhibition [3] 5% | outcome [5] | outcome [6] | outcome [7] | outcome [8]
active: growth inhibition [1] 73% | growth inhibition [4] 94%

CCOC(=O)c1ccc(OCCCCCCOc2ccc(Br)cc2)cc1
active: growth inhibition [4] 98%
inactive: growth inhibition [1] -2% | inhibition [2] 12% | inhibition [3] -4% | outcome [5] | outcome [6] | outcome [7] | outcome [8]

CCN1CCC(N(Cc2ccc(-c3ccc(C(F)(F)F)cc3)cc2)C(=O)CCCCn2c(CCc3cccc(F)c3F)nc(=O)c3ccccc32)CC1
inactive: inhibition [3] 4% | outcome [5] | outcome [6] | outcome [7] | outcome [8]
active: growth inhibition [1] 77% | inhibition [2] 54% | growth inhibition [4] 90%

COc1ccccc1/C=C/C(=O)N(C)C1CCN(CCCCCNC(=O)/C=C/c2ccc(Cl)c(Cl)c2)CC1
active: growth inhibition [1] 63% | inhibition [2] 71% | growth inhibition [4] 83%
inactive: inhibition [3] -3% | outcome [5] | outcome [6] | outcome [7] | outcome [8]

O=C(CCc1cnc[nH]1)Nc1cccc(-c2ccc(-c3nc4ccccc4[nH]3)cc2)c1
active: growth inhibition [1] 60% | growth inhibition [4] 100%
inactive: inhibition [2] 24% | inhibition [3] 1% | outcome [5] | outcome [6] | outcome [7] | outcome [8]

Cc1cc(-c2ccc(NC(=O)c3coc4ccc(N5C[C@@H](C)N(C)[C@@H](C)C5)cc34)cc2C)cc(C)n1
active: growth inhibition [1] 62% | growth inhibition [4] 94%
inactive: inhibition [2] 13% | inhibition [3] -4% | outcome [5] | outcome [6] | outcome [7] | outcome [8]

CN1CCC(C(=O)Nc2cccc(-c3ccc(-c4nc5ccc(C(F)(F)F)cc5[nH]4)cc3)c2)CC1
active: growth inhibition [1] 99% | growth inhibition [4] 100%
inactive: inhibition [2] 38% | inhibition [3] -4% | outcome [5] | outcome [6] | outcome [7] | outcome [8]

Cc1c(CCC#N)c(NCc2ccccc2)n2c(nc3ccccc32)c1C#N
active: growth inhibition [1] 99% | growth inhibition [4] 100%
inactive: inhibition [2] 16% | inhibition [3] 2% | outcome [5] | outcome [6] | outcome [7] | outcome [8]

COC(=O)[C@@H](NC(=O)[C@@H](Nc1ccc(C#N)c2ccccc12)C(C)(C)C)c1ccc(O)cc1
inactive: inhibition [2] -4% | inhibition [3] 1% | outcome [5] | outcome [6] | outcome [7] | outcome [8]
active: growth inhibition [1] 74% | growth inhibition [4] 101%

CCC(=O)NC(c1ccco1)c1cc(Cl)c2cccnc2c1O (configuration not stated)
inactive: inhibition [3] -5% | outcome [5] | outcome [6] | outcome [7] | outcome [8]
active: growth inhibition [1] 74% | inhibition [2] 58% | growth inhibition [4] 89%

CNC(=O)c1cc(NCCCNCc2ccc(Cl)c(C(F)(F)F)c2)nc2ccccc12
inactive: growth inhibition [1] 7% | inhibition [2] 25% | inhibition [3] -1% | outcome [5] | outcome [6] | outcome [7] | outcome [8]
active: growth inhibition [4] 91%

O=C(Nc1ccc(Cl)cc1)Nc1ccc(-c2csc(-c3nc4ccccc4[nH]3)c2)cc1
inactive: growth inhibition [1] 40% | inhibition [3] -4% | outcome [5] | outcome [6] | outcome [7] | outcome [8]
active: inhibition [2] 59% | growth inhibition [4] 90%

Fc1ccc2[nH]c3c(NCCCN4CCOCC4)ncnc3c2c1
active: growth inhibition [4] 98%
inactive: growth inhibition [1] 2% | inhibition [2] 14% | inhibition [3] -4% | outcome [5] | outcome [6] | outcome [7] | outcome [8]

COc1ccc2ncc(C)c(CCN3CCC(NCc4ccc5c(n4)NC(=O)CS5)CC3)c2c1
inactive: inhibition [2] 14% | inhibition [3] -4% | outcome [5] | outcome [6] | outcome [7] | outcome [8]
active: growth inhibition [1] 53% | growth inhibition [4] 100%

COc1ccc(NC(=O)N2CCc3ccc(OCCN(C(C)C)C(C)C)cc32)cc1C(F)(F)F
active: growth inhibition [4] 90%
inactive: growth inhibition [1] 6% | inhibition [2] -1% | inhibition [3] -2% | outcome [5] | outcome [6] | outcome [7] | outcome [8]

O=C(Nc1ccc(Cl)cc1)c1cc(Cl)cc2[nH]c(C(F)(F)F)nc12
active: growth inhibition [1] 100% | inhibition [2] 87% | growth inhibition [4] 100%
inactive: inhibition [3] 2% | outcome [5] | outcome [6] | outcome [7] | outcome [8]

Cc1cccc(-c2nn(-c3ccccc3)c3[nH]c(=O)c(CN4CCSCC4)cc23)c1
inactive: inhibition [2] -3% | inhibition [3] 0% | outcome [5] | outcome [6] | outcome [7] | outcome [8]
active: growth inhibition [1] 98% | growth inhibition [4] 98%

CCCCOc1ccc(CNCCCCCCNCc2ccc(OCCCC)c3ccccc23)c2ccccc12
active: inhibition [2] 100% | growth inhibition [4] 81%
inactive: growth inhibition [1] 49% | inhibition [3] 2% | outcome [5] | outcome [6] | outcome [7] | outcome [8]

Cc1cc(C(=O)Nc2ccc3c(c2)CCN3C2CCN(Cc3ccc(F)cc3Cl)C2)no1 (configuration not stated)
active: growth inhibition [1] 96% | growth inhibition [4] 95%
inactive: inhibition [2] 7% | inhibition [3] 1% | outcome [5] | outcome [6] | outcome [7] | outcome [8]

Cc1cccc(C(=O)Nc2ccnc(N3CCCN(Cc4cccc(O)c4)CC3)c2)c1
inactive: growth inhibition [1] 13% | inhibition [2] -21% | inhibition [3] 3% | outcome [5] | outcome [6] | outcome [7] | outcome [8]
active: growth inhibition [4] 84%

CCc1nc2nc(C)cc(Nc3ccc4c(c3)OCCO4)n2n1
active: growth inhibition [1] 55% | growth inhibition [4] 88%
inactive: inhibition [2] 8% | inhibition [3] -1% | outcome [5] | outcome [6] | outcome [7] | outcome [8]

Cc1ccccc1C1CCN(c2ncc(C(=O)Nc3ccccc3)cc2Cl)CC1
inactive: inhibition [2] 29% | inhibition [3] -3% | outcome [5] | outcome [6] | outcome [7] | outcome [8]
active: growth inhibition [1] 83% | growth inhibition [4] 83%

O=C(Nc1ccc(-c2ccccc2)cc1)Nc1ccc2c(c1)CCNCC2
active: growth inhibition [4] 97%
inactive: growth inhibition [1] 48% | inhibition [2] 41% | inhibition [3] -2% | outcome [5] | outcome [6] | outcome [7] | outcome [8]

CN1CCN(CC(O)CNC(=O)Nc2ccc(Cl)cc2)CC1 (configuration not stated)
active: growth inhibition [1] 98% | growth inhibition [4] 99%
inactive: inhibition [2] 1% | inhibition [3] -3% | outcome [5] | outcome [6] | outcome [7] | outcome [8]

CN(/N=C/c1ccc(Cl)cc1)c1nc(NCCc2ccc(O)cc2)nc(N2CCNCC2)n1
inactive: inhibition [2] 10% | inhibition [3] 4% | outcome [5] | outcome [6] | outcome [7] | outcome [8]
active: growth inhibition [1] 97% | growth inhibition [4] 101%

C[C@H]1CN(Cc2cccc(-c3cc(CNC(=O)c4cccc(C(=O)c5ccc(Cl)c(Cl)c5)c4)ccc3F)c2)CCN1
active: growth inhibition [4] 85%
inactive: growth inhibition [1] 42% | inhibition [2] 40% | inhibition [3] 2% | outcome [5] | outcome [6] | outcome [7] | outcome [8]

CC1CN(Cc2ccc(-c3ccc(-c4nc5ccc(F)cc5[nH]4)cc3)cc2)CC(C)O1 (configuration not stated)
active: growth inhibition [1] 93% | growth inhibition [4] 96%
inactive: inhibition [2] 40% | inhibition [3] -1% | outcome [5] | outcome [6] | outcome [7] | outcome [8]

Cn1ccnc1CNC(=O)c1ccc(-c2cccc(-c3nc4ccc(C(F)(F)F)cc4[nH]3)c2)cc1
inactive: inhibition [2] 20% | inhibition [3] 3% | outcome [5] | outcome [6] | outcome [7] | outcome [8]
active: growth inhibition [1] 80% | growth inhibition [4] 101%

O=C1C2C(C(=O)N1c1ccccc1)[C@H]1S[C@@H]2c2c1ccc1ccccc21 (some centres not stated)
active: growth inhibition [4] 96%
inactive: growth inhibition [1] 7% | inhibition [2] -5% | inhibition [3] -1% | outcome [5] | outcome [6] | outcome [7] | outcome [8]

O=C(CSc1nc2ccccc2c(=O)n1C1CC1)Nc1cc(C(F)(F)F)ccc1Cl
inactive: inhibition [2] 5% | inhibition [3] 2% | outcome [5] | outcome [6] | outcome [7] | outcome [8]
active: growth inhibition [1] 96% | growth inhibition [4] 97%
